# Results as given in PubChem BioAssay AID1946 (Johns Hopkins Ion Channel Center, 2009).
# Out of some 2,400 compounds screened, about 180 (7.5%) were called active. What follows is part of a selection rich in actives, with near analogues and random picks from the rest. Values without a mark were called inactive.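 The calls were made as follows: active = readout below zero, meaning a drop past 3 SD under the dofetilide-free negative control mean; inactive = the rest.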
# Target: Potassium voltage-gated channel subfamily KQT member 2 (Rattus norvegicus) (UniProt O88943)
# Assay: KCNQ2 blockade in CHO cells – cell-based, FluxOR thallium flux, counter-screen for hERG block protector project, confirmation (AID 1946)
# Conditions: FluxOR thallium flux fluorescence, at 10 µM, stronger effect = lower value, zero marks the 3-SD hit cutoff
# Sequence of Potassium voltage-gated channel subfamily KQT member 2 (Rattus norvegicus) (O88943 whole entry, looked up): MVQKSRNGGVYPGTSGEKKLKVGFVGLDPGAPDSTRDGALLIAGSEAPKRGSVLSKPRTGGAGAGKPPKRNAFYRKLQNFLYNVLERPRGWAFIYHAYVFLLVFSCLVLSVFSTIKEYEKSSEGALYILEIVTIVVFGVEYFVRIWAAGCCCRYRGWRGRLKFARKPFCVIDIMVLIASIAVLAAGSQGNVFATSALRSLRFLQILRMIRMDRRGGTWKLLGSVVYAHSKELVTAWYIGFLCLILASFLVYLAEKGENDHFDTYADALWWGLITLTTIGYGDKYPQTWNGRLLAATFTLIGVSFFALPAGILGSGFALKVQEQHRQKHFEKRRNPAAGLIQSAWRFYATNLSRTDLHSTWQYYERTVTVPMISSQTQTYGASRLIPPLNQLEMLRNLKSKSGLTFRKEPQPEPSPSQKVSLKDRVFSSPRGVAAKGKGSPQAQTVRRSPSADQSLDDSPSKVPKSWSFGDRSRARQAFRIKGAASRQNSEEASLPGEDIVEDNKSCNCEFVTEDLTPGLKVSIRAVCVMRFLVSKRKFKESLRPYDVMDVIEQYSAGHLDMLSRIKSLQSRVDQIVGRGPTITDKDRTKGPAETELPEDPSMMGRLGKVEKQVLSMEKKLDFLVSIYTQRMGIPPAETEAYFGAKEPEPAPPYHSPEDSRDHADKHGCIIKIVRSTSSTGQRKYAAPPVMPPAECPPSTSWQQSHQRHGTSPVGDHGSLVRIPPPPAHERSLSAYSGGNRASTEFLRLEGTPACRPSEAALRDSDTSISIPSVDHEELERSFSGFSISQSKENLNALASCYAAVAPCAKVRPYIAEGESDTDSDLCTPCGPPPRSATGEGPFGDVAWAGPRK
row,Compound,activity change vs negative control
1,O=C(Cn1c(=O)c2cccn2c2ccccc21)NCCc1ccc(Cl)cc1,-3.5% (active)
2,C=CCOc1ccccc1/C=c1\sc2nc(=O)c(C)nn2c1=O,6.3%
3,O=C(Nc1ccc(-c2csc(Nc3cccc(C(F)(F)F)c3)n2)cc1)c1ccccc1,-0.8% (active)
4,CCCCCC(=O)NNC(=S)NC(=O)c1ccc([N+](=O)[O-])cc1,-10.1% (active)
5,CCC(=O)Nc1nnc(-c2ccccn2)o1,-0.7% (active)
6,CC(C)(C)OC(=O)NCCCC(CCCNC(=O)OC(C)(C)C)C(=O)O,-1.1% (active)
7,CN(Cc1ccccc1)C(=O)CCc1ccccc1,5.4%
8,Cc1ccc(NC(=O)CSc2nnc(C3CC3)n2CC2CCCO2)c(C)c1 (stereo not given),-4.1% (active)
9,O=C(CN1CCCCCC1)Nc1ccc(Oc2ccccc2)cc1,3.4%
10,Oc1c(Br)cc(Br)cc1C=Nc1cccc2ncccc12,52.3%
11,Oc1ccc(Cl)cc1C1=NNC(c2cccs2)C1 (stereo not given),36.9%
12,CC(C)(C)c1cc(-c2n[nH]c(=S)n2-c2ccccc2F)n[nH]1,39.3%
13,c1ccc(CCCNc2ncnc3nc[nH]c23)cc1,61.8%
14,CCOC(=O)C1CCN(C(=O)COC(=O)c2nn(C)c(=O)c3ccccc23)CC1,8.5%
15,Cc1nc(SCC(=O)NCC2CCCO2)c2c3c(sc2n1)CCCC3 (stereo not given),32.5%
16,O=c1c2ccccc2[nH]c(=S)n1CCC1=CCCCC1,49.3%
17,Cc1cc(C)c2nc(NC(=O)C3CCCO3)sc2c1 (stereo not given),-2.4% (active)
18,NC(=O)CSc1nc2ccccc2c(=O)n1CCc1ccccc1,7.8%
19,Cc1snnc1C(=O)NC(=S)Nc1ccccc1,53.9%
20,O=C(COc1ccccc1)Nc1ccc(F)cc1,0.6%
21,CCN(C(=S)NC(=O)c1ccccc1Br)C1CCCCC1,93.4%
22,CCOC(=O)/C(C)=N/NC(=O)c1cccc([N+](=O)[O-])c1,36.5%

row,Compound,activity change vs negative control
1,CCOC(=O)NC(=S)Nc1ccc(C(C)(C)C)cc1,30.4%
2,O=C(Nc1cccn(Cc2c(Cl)cccc2Cl)c1=O)c1ccccc1Cl,-1.1% (active)
3,CCC1CCc2c(sc(NC(=O)C3CC=CCC3C(=O)O)c2C#N)C1 (stereo not given),32.7%
4,COc1cccc2cc(-c3nc4ccccc4[nH]3)c(=O)oc12,-9.4% (active)
5,O=C(CN1C(=O)COc2ccccc21)NCCCN1CCOCC1,6.2%
6,Cc1sc2nc(CN3CCOCC3)[nH]c(=S)c2c1C,108%
7,CCCN(CCC)C(=S)NC(=O)c1ccc(Cl)cc1Cl,78%
8,O=C(N=Nc1c(O)[nH]c2ccc([N+](=O)[O-])cc12)c1cc(-c2ccccc2Cl)nc2ccccc12,3.8%
9,Cc1csc(NC(=O)c2cc3c(s2)CCCC3)n1,49.2%
10,NC(=O)c1cccnc1Nc1cccc([N+](=O)[O-])c1,0.5%
11,Cc1ccc(-c2csc(=S)[nH]2)cc1,106%
12,O=C(N/N=C/c1ccc2cccc(OCc3ccccc3)c2n1)c1ccc(Br)cc1,12%
13,COc1cc(OC)cc(C(=O)NC(=S)N(Cc2ccccc2)C(C)C)c1,45.9%
14,CSc1nc2c(c(=O)[nH]1)C(c1ccccc1Cl)CC(=O)N2 (stereo not given),1.5%
15,C/C(=N/NC(=O)c1cc2ccccc2cc1O)c1ccco1,87.3%
16,CCCCOc1ccc(-c2c(C#N)c(N)[nH]c(=S)c2C#N)cc1,21.3%
17,CC1=NN(c2ccccc2)C(=O)C1C(=O)c1ccc(Cl)cc1 (stereo not given),28.9%
18,CCN(Cc1ccccc1)C(=S)NC(=O)c1ccccc1Br,96.1%
19,COc1ccccc1C(=O)NNC(=O)C(=O)Nc1ccc(C)cc1,162%
20,O=C(Nc1nnc(-c2ccc3c(c2)CCCC3)o1)C1COc2ccccc2O1 (stereo not given),28%
21,O=c1[nH]c(N2CCN(c3ccccc3)CC2)nc2c1CCCC2,12%
22,S=c1[nH]cnc2scc(-c3ccc(Br)cc3)c12,28.5%

row,Compound,activity change vs negative control
1,C/C(=C/CCC(C)C1CCC2(C)C3CCC4C(C)(C)C(=O)CCC4(C)C3=CCC12C)C(=O)O (stereo not given),4.1%
2,C/C(=N\NC(=O)c1cc2ccccc2cc1O)c1ccc(C)o1,53.8%
3,Cc1c(-c2ccn[nH]2)cc(NC(=O)c2ccc(Cl)cc2)c(=O)n1N,-0.8% (active)
4,Cc1ccc2cc(CCNC(=O)C(=O)c3c(C)[nH]c4ccccc34)c(=O)[nH]c2c1,0.8%
5,COc1ccccc1C(=O)NNC(=O)C(=O)NCc1ccccc1,41.8%
6,CC12CCC(C(=O)NCc3ccc4c(c3)OCO4)(CC1=O)C2(C)C (stereo not given),9.1%
7,CCOC(=O)c1sc2ncnc(NCc3ccco3)c2c1C,66.3%
8,O=C(CSc1nnc(NC(=O)c2ccc(S(=O)(=O)N3CCOCC3)cc2)s1)Nc1ccccc1C(F)(F)F,15.7%
9,COC(=O)C1=C(C)NC2=C(C(=O)CCC2)C1c1ccc(-c2ccsc2C(=O)OC)o1 (stereo not given),75.1%
10,O=C(NC(=S)NC1CCCc2ccccc21)c1ccco1 (stereo not given),28.4%
11,O=C(CCc1ccccc1)NC(=S)Nc1cc(C(F)(F)F)ccc1N1CCOCC1,-15.9% (active)
12,O=C(NC(=S)NCc1ccccc1)c1cccs1,36.9%
13,O=S(=O)(Nc1ccc(O)c2ccccc12)c1ccc(F)cc1,1.7%
14,CC1CCc2sc(-c3n[nH]c(=S)o3)cc2C1 (stereo not given),35.3%
15,Cc1ccc(/C=N/N2C(=O)c3ccccc3NC2c2ccc(C)cc2)cc1 (stereo not given),-1.1% (active)
16,O=C(NC(=S)Nc1ccccn1)c1cc(-c2ccccc2)nc2ccccc12,19.4%
17,N#Cc1ccc(-c2nc3ccc(Br)cc3c(=O)n2O)cc1,40.3%
18,O=C1c2ccccc2C(=O)N1c1cccnc1,6.9%
19,CCCCn1c(N)c(C(=S)NC(=O)CC(C)(C)C)c(=O)n(C)c1=O,40.5%
20,O=C(COc1ccc2ccccc2c1Br)Nc1cccnc1,0.9%
21,C/C(=C/CCC(C)[C@H]1CC[C@@]2(C)C3=C(CC[C@]12C)[C@@]1(C)CCC(=O)C(C)(C)[C@@H]1CC3)C(=O)O (stereo not given in full),-13.3% (active)
